From PubChem BioAssay (NCATS) come the findings set out here.

Assay [1] can be described thus: Quantitative High-Throughput drug screen in 47 multiple myeloma cell lines against the NCATS MIPE library collection: FR4_PLB cell viability assay (AID 1918924; also: nearly all actives have a fitted effect of over 35% in size). In short, it runs like this: (§1)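 Inhibition of cell viability is measured here. Each line was plated at 500 cells per well, treated with MIPE 4.0 drugs, kept 48 hours at 37C, then assayed for ATP content by CellTiter-Glo luminescence.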

The nature of assay [2]: Quantitative High-Throughput drug screen in 47 multiple myeloma cell lines against the NCATS MIPE library collection: AMO1_DSMZ cell viability assay (AID 1918927; also: nearly all actives have a fitted effect of over 30% in size). In outline: (§2)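 Luminescent ATP measurement with CellTiter-Glo gives viability, scaled between DMSO-only wells (100%) and media-only wells (0%). Cells, 500 per well, faced library compounds for 48 hours at 37C.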

Assay [3] can be described thus: Quantitative High-Throughput drug screen in 47 multiple myeloma cell lines against the NCATS MIPE library collection: ARP1_JJKsccF8 cell viability assay (AID 1918928; also: nearly all actives have a fitted effect of over 40% in size). In outline: (§3)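 ATP readout (CellTiter-Glo), 48 h drug incubation, 37 °C/5% CO2, 500 cells per well; normalisation to DMSO (100%) and media-only (0%) controls.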
Assay [4] is described as follows: Quantitative High-Throughput drug screen in 47 multiple myeloma cell lines against the NCATS MIPE library collection: Karpas620_DSMZ cell viability assay (AID 1918959). Also: nearly all actives have a fitted effect of over 30% in size. In short, it runs like this: as §1
Assay [5] in a line: Quantitative High-Throughput drug screen in 47 multiple myeloma cell lines against the NCATS MIPE library collection: KMM1_JCRB cell viability assay (AID 1918960). Also: nearly all actives have a fitted effect of over 30% in size.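 As to viability (% of DMSO): 100% = DMSO-treated cells and 0% = medium-only wells.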 In outline:
as §3

Assay [6] in a line: Quantitative High-Throughput drug screen in 47 multiple myeloma cell lines against the NCATS MIPE library collection: Delta47_JCRB cell viability assay (AID 1918925; also: nearly all actives have a fitted effect of over 45% in size). In outline:
as §2

Assay [7] can be described thus: Quantitative High-Throughput drug screen in 47 multiple myeloma cell lines against the NCATS MIPE library collection: EJM_DSMZ cell viability assay (AID 1918926; also: nearly all actives have a fitted effect of over 30% in size). In outline:
as §2

Assay [8] can be described thus: Quantitative High-Throughput drug screen in 47 multiple myeloma cell lines against the NCATS MIPE library collection: ARD_JJKsccE7 cell viability assay (AID 1918929). In short, it runs like this: as §2
Assay [9] is described as follows: Quantitative High-Throughput drug screen in 47 multiple myeloma cell lines against the NCATS MIPE library collection: Karpas417_ECACC cell viability assay (AID 1918961). Conditions: Karpas417 myeloma viability, CellTiter-Glo ATP luminescence, 48 h; viability (% of DMSO): at 45.8 µM (top of the series). In outline:
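qHTS of the MIPE 4.0 collection: 500 myeloma cells/well, 48 h drug exposure at 37C in 5% CO2, then CellTiter-Glo for 5 min at room temperature before luminescence reading.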
(ATP-based viability assays read luminescence as a measure of living cells.)

Each structure is given as a SMILES string. Results filed as inconclusive are left out. Active and inactive are the calls of the source. Calls follow the shape of the dose curve; as a rule, active = well fitted cell-killing curve with a large enough effect; inconclusive = small, poorly fitted or top-dose-only effect, or effect the other way; inactive = no such curve, though single readings can be large or run the other way.
Potency is read from the fitted curve at half-maximal effect.

Turning to `Cc1nnc(NS(=O)(=O)c2ccc(N)cc2)s1`, in assay [1], the Potency entry is “inactive”. Moreover, the Potency was 1.87 µM (active) in assay [2], 20.9 µM (active) in assay [3], 1.66 µM (active) in assay [4] and 1.18 µM (active) in assay [5].
Take `CCOc1cc(N)c(Cl)cc1C(=O)NCC1CN(Cc2ccc(F)cc2)CCO1` (stereo not drawn): the Potency result in assay [6], in assay [7], in assay [3], in assay [4] and in [5] was “inactive” each time.
For the compound `O=NN(CCCl)C(=O)NC1CCCCC1`, the Potency entry in assay [7], in assay [2], in assay [3], in assay [8] and in [4] was “inactive” each time.
Turning to `O=C(N[C@H](CO)[C@H](O)c1ccc([N+](=O)[O-])cc1)C(Cl)Cl`, the Potency entry in assay [6], in assay [7], in assay [8], in assay [4] and in [5] was “inactive” throughout.
For `COc1cc2c(Nc3ccc(Br)cc3F)ncnc2cc1OCC1CCN(C)CC1`, the Potency in [7] is 23.5 µM (active). Also, the Potency entry in [4], in assay [5] and in assay [9] was “inactive” in each case.
`CO[C@@H]1[C@@H](OC(N)=O)[C@@H](O)[C@H](Oc2ccc3c(O)c(NC(=O)c4ccc(O)c(CC=C(C)C)c4)c(=O)oc3c2C)OC1(C)C`: the values for the Potency in [6], in assay [7] and in [3] were 5.26 µM (active), 5.26 µM (active) and 0.935 µM (active), respectively.
Consider `CCOC(=O)c1ccc(C#Cc2ccc3c(c2)C(C)(C)CCS3)nc1`, for which the Potency entry in assay [8], in assay [4] and in assay [5] was “inactive” in each case. The viability (% of DMSO) in assay [9] was 132% (active).
Turning to `O=S(=O)(c1cccc2cnccc12)N1CCCNCC1`, the Potency entry in [8] and in assay [5] was “inactive” throughout.
For `CCCCCCNC(=O)n1cc(F)c(=O)[nH]c1=O`, the Potency result in [7] and in assay [4] was “inactive” in each case. Moreover, in assay [3], the Potency was 8.33 µM (active).
For the compound `CCOC(=O)[C@H](CCc1ccccc1)N[C@H]1CCc2ccccc2N(CC(=O)O)C1=O`, the Potency in assay [6] was 20.9 µM (active); in assay [7] it was 23.5 µM (active); in assay [8], 18.7 µM (active); in [4] it was 14.8 µM (active); in assay [5], 18.7 µM (active).
Regarding `CCOC(=O)[C@H](CCc1ccccc1)N[C@H]1CS[C@H](c2cccs2)CN(CC(=O)O)C1=O`, the Potency was 2.96 µM (active) in assay [6]; 1.66 µM (active) in assay [8]; 4.69 µM (active) in assay [4]; 1.05 µM (active) in assay [5]; 0.264 µM (active) in assay [9].
Turning to `CCc1cc(C(N)=S)ccn1`, the Potency result in assay [7], in [2], in assay [8], in [4], in [5] and in [9] was “inactive” in each case.
For `C[C@@H](CN1CC(=O)NC(=O)C1)N1CC(=O)NC(=O)C1`, the Potency result in assay [1], in [7] and in assay [5] was “inactive” throughout. Further, the Potency in [9] is 0.0526 µM (active).
Regarding `CC(C)OC(=O)OCOP(=O)(CO[C@H](C)Cn1cnc2c(N)ncnc21)OCOC(=O)OC(C)C`, in [1], the Potency entry was “inactive”. The Potency in assay [2] is 20.9 µM (active); in assay [8], 23.5 µM (active); in assay [5], 20.9 µM (active).
Consider `Nc1nc(N)c2nc(CNc3ccc(C(=O)NC(CCC(=O)O)C(=O)O)cc3)cnc2n1` (stereo not drawn), for which the Potency entry in [6] and in assay [4] was “inactive” in each case. The Potency in [2] is 0.0235 µM (active); in assay [8], 0.0118 µM (active).
For the compound `CCCCOc1ccc(CC(=O)NO)cc1`, the Potency in [7] is 5.26 µM (active); in assay [2] it was 11.8 µM (active); in assay [4], 18.7 µM (active).
For the compound `CNNCc1ccc(C(=O)NC(C)C)cc1`, the Potency result in assay [7], in assay [2] and in [4] was “inactive” each time. Besides, the Potency in assay [5] is 2.96 µM (active).
With `CC1CC2C3CCC4=CC(=O)C=C[C@]4(C)[C@@]3(F)[C@@H](O)C[C@]2(C)[C@@]1(O)C(=O)CO` (stereo partly drawn), the Potency entry in [7] was “inactive”. Besides, the Potency in [2] is 0.833 µM (active).
For `Cc1oc(=O)oc1CN1CCN(c2cc3c(cc2F)c(=O)c(C(=O)O)c2n3C(C)S2)CC1` (stereo not drawn), the Potency entry in [6], in assay [2], in [8], in assay [4] and in assay [5] was “inactive” in each case. For the same compound, the Potency in assay [3] is 14.8 µM (active).
As for `COc1ccc2c(c1)c(CC(=O)OCC(=O)O)c(C)n2C(=O)c1ccc(Cl)cc1`, the Potency result in [1], in assay [2], in assay [4] and in [5] was “inactive” throughout.
Turning to `CCC(C)(C)c1ccc(CC(C)CN2C[C@@H](C)O[C@@H](C)C2)cc1` (stereo partly drawn), the Potency entry in [8], in assay [4], in assay [5] and in assay [9] was “inactive” throughout.
As to `O[C@@H](CNC[C@H](O)[C@H]1CCc2cc(F)ccc2O1)[C@@H]1CCc2cc(F)ccc2O1`, the Potency in assay [6] was 18.7 µM (active); in assay [2] it was 26.4 µM (active); in [3], 14.8 µM (active); in [4], 20.9 µM (active); in [5], 16.6 µM (active). In addition, in [7], the Potency result was “inactive”.
With `C[C@@H]1CN(c2c(F)c(N)c3c(=O)c(C(=O)O)cn(C4CC4)c3c2F)C[C@H](C)N1`, the Potency result in [7], in assay [2], in assay [3], in assay [4] and in assay [5] was “inactive” in each case.
As for `COc1cnc(NS(=O)(=O)c2ccc(N)cc2)nc1`, the Potency result in [1] and in [7] was “inactive” in each case. Also, the Potency in [9] was 11.8 µM (active).
Regarding `O=C(O)c1ccc(-n2nc(-c3ccccc3O)nc2-c2ccccc2O)cc1`, in assay [1], the Potency was 23.5 µM (active). The Potency entry in [9] is “inactive”.
